High-throughput results (PubChem)
Compounds with a hit are over-represented: about 2.6% of the library has one in this group of screens.
TWEAK-Fn14 inh: blocks TWEAK-Fn14 interaction in a reporter cell assay; TWEAK-stimulated Fn14 reporter cells, luciferase luminescence, 8 h; inhibition, % at 10 µM; hit rate 2% among 360,000; AID 1159606; in the data active means inhibition above about 50%
LMP1 NFkB inh: inhibitors of Epstein-Barr LMP1-induced NF-kappaB reporter; LMP1-induced NF-kappaB luciferase reporter cells, luminescence; inhibition, % at 12.5 µM; hit rate 0.69% among 350,000; AID 504558; in the data active means inhibition above about 41%;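 further: 0% = neutral control wells and 100% = reference inhibitor control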
LGR2 antag: blocks bursicon-induced cAMP signaling via Drosophila LGR2; HEK293 LGR2, CRE-luciferase, bursicon-stimulated, 4 h; inhibition, % at 9.99 µM; hit rate 0.35% among 380,000;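 active means drop in luminescence signal, shown as inhibition above about 50% in the replicate tests, limit read from the data, passing the limit was not always enough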;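 further: agonist challenge used bursicon conditioned medium at about half maximal strength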
TROY signal inh: inhibitors of TROY-dependent NF-kB signaling; Q293 LMP1-TROYcd NF-kB luciferase reporter, 4 h; inhibition, % at 10 µM; hit rate 0.98% among 360,000;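 active means compounds whose plate-normalised and pattern-corrected inhibition of the luciferase reporter signal at the single screening dose is 50% or more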
EWS-Fli inh: inhibitors of EWS/Fli oncoprotein transcriptional activity; inhibition, % at 12.6 µM; hit rate 0.67% among 350,000; A673 NR0B1-luciferase reporter, viability-normalised;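 active means mean inhibition of at least 50% after viability correction, with every replicate also passing that limit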;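 further: firefly luciferase signal divided by Alamar Blue viability fluorescence both relative to DMSO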
* hit, by the source's call; u = inconclusive; x = no result given.

SMILES	TWEAK-Fn14 inh	LMP1 NFkB inh	LGR2 antag	TROY signal inh	EWS-Fli inh
C/C=C/c1ccc([C@H]2[C@H](CO)N(S(=O)(=O)CC)C23CN(C(=O)CC)C3)cc1	x	x	-3	x	0
CCN(CC)c1ccc2cc(S(=O)(=O)c3ccc(Cl)cc3)c(=O)oc2c1	-10	-4	10	-8	10
COC(=O)C1=C(C)N(Cc2ccccc2C(F)(F)F)C(=NCc2ccc(C(F)(F)F)cc2)NC1c1ccccc1 (configuration not stated)	x	x	-2	x	15
COc1ccc(/C=C/C(=O)c2cc(F)ccc2OC(=O)c2ccccc2C)cc1OC	53*	-12	32	24	u
C[C@H](CO)N1C[C@H](C)[C@@H](CN(C)S(=O)(=O)c2cccs2)Oc2ccc(NC(=O)Nc3ccc(C(F)(F)F)cc3)cc2C1=O	60*	-5	6	31	-1
N#C[C@H]1[C@H](c2ccc(C#CC3CCCC3)cc2)[C@H](CO)N1C(=O)Nc1ccc(F)cc1	x	x	2	x	27
C[C@@H]1CCCCO[C@@H](CN(C)S(C)(=O)=O)[C@H](C)CN([C@@H](C)CO)C(=O)c2cc(NS(=O)(=O)c3ccccc3)ccc2O1	x	x	5	x	-13
CCOc1cc(/C=N/NC(=O)c2ccc(CN3CCOCC3)cc2)ccc1OCc1ccccc1	70*	-13	42	51*	x
O=C1CCCc2cc3c(cc21)CC1(C3)Cc2cc3c(cc2C1)C(=O)CCC3	35	20	34	61*	u
COc1cc(OC)c2c(-c3cccc(-c4ccc(OC)c(F)c4)c3)cc(=O)oc2c1	-26	-11	-27	4	39
COc1ccc(S(=O)(=O)Nc2ccc3c(c2)C(=O)N([C@@H](C)CO)C[C@H](C)[C@@H](CN(C)CC2CC2)OCCCC[C@H](C)O3)cc1	x	x	8	x	-6
O=C(C[C@H]1C=C[C@H](NC(=O)C2CCOCC2)[C@@H](CO)O1)NCC1CCCCC1	x	x	15	x	-6
COc1ccccc1S(=O)(=O)N1CC[C@@H]2[C@@H](CO)N(C)c3ccc(-c4cccc(C#N)c4)cc3[C@@H]21	x	x	-9	x	-3
S=C(NN=Cc1ccccn1)N(Cc1ccccn1)Cc1ccccn1	-16	8	-39	-8	0
CCOc1ccccc1OCC(=O)Nc1cccc(S(=O)(=O)N2CCCCCC2)c1	2	0	7	2	4
Cc1[nH]n(-c2ccccc2)c(=O)c1/C=N/Nc1nncc(-c2ccccc2)n1	-2	69*	13	10	18
COc1cc(NC(=O)COc2ccc(-n3ccnc3)cc2)cc(OC)c1	2	-6	-4	17	-3
N#CC1(C#N)CC(C=O)=C(N)C1(C#N)CC(=O)C12CC3CC(CC(C3)C1)C2 (configuration not stated)	87*	20	2	31	5
CCCCOc1ccc(C)cc1CN(CCO)CCO	-18	0	x	-6	x
O=C(N/N=C/c1ccccc1)c1n[nH]c2c1CCCC2	54*	24	31	10	-13
COc1ccc2[nH]c3c(c2c1)CCN1C(=O)N([C@@H](C)C(=O)NCc2ccc(C)cc2)C(=O)[C@]31C	0	6	86*	10	7
CCCc1cc(=O)[nH]c(SCC(=O)c2cc(C)n(CC(F)(F)F)c2C)n1	-16	4	19	9	5
CC(=O)c1cn(CCOc2cc(C)ccc2C)c2ccccc12	100*	0	13	0	29
COc1ccc(OC)c(NC(=O)Nc2ccc(O)c3ccccc23)c1	90*	1	x	45	-8
Oc1c(CN2CCCCC2)cc(COCc2ccccc2)c2cccnc12	-14	79*	x	10	x
SMILES	TWEAK-Fn14 inh	LMP1 NFkB inh	LGR2 antag	TROY signal inh	EWS-Fli inh
COc1ccccc1-c1cc(C(F)(F)F)nc(S(C)(=O)=O)n1	19	-5	x	53*	x
Cc1cccnc1Nc1nc(-c2ccccc2)cs1	25	-40	-30	-8	-30
CC1(C)CC2CC(C)(CN2C(=O)c2cc(-c3ccc(O)cc3)on2)C1 (configuration not stated)	-35	-12	12	62*	12
O=C(Nc1ccc(-c2csc(Nc3ccccc3)n2)cc1)c1cc([N+](=O)[O-])cc(C(F)(F)F)c1	66*	-11	-21	19	14
CCn1c(CNc2nc3ccccc3n2C(C)C)nc2ccccc21	99*	7	x	7	x
CO[C@H]1CN(C)C(=O)c2cc(NC(C)=O)ccc2OC[C@H](C)NC[C@@H]1C	x	x	1	x	-6
COc1ccc(OCC(=O)NNc2nc3ccccc3s2)cc1	4	-27	x	79*	-5
O=[N+]([O-])c1ccc(-c2nc(-c3cccs3)c(-c3cccs3)[nH]2)cc1	79*	-6	16	66*	x
Cc1cccc(Nc2nc(N)c([N+](=O)[O-])c(NCc3ccccc3)n2)c1	18	3	3	23	11
C=CCNc1nc2cc(-c3ccccc3C)sc2c(=O)n1C	0	x	-24	-34	63*
Cn1nnnc1Sc1ncnc2scc(-c3ccc([N+](=O)[O-])cc3)c12	92*	74*	91*	54*	19
O=C(O)CCSc1nnc(-c2ccc3c(c2)OCO3)o1	82*	24	x	52*	x
C[C@@H]1CN([C@@H](C)CO)C(=O)Cc2cc(NC(=O)Nc3ccc(C(F)(F)F)cc3)ccc2O[C@@H]1CN(C)S(=O)(=O)c1ccc(Cl)cc1	39	-12	-28	5	18
Cc1cc(C)n2nc(C(=O)NCc3cccc(C(F)(F)F)c3)nc2n1	-7	3	2	51*	-3
Cc1noc(C)c1S(=O)(=O)Nc1ccc2c(c1)C(=O)N([C@@H](C)CO)C[C@H](C)[C@H](CN(C)S(=O)(=O)c1cn(C)cn1)O2	x	x	5	x	-5
C[C@@H]1CN([C@H](C)CO)C(=O)Cc2cc(NS(C)(=O)=O)ccc2O[C@@H]1CN(C)Cc1ccc2c(c1)OCO2	x	x	-21	x	-4
C[C@@H]1CN([C@H](C)CO)C(=O)Cc2cc(NC(=O)Nc3ccc4c(c3)OCO4)ccc2O[C@@H]1CN(C)S(=O)(=O)c1ccccc1	x	x	-2	x	-5
O=C(Nc1ccc(NC(=O)c2ccco2)cc1)c1ccco1	-14	-8	-27	-35	x
CO[C@@H]1CN(C)C(=O)c2cc(NS(C)(=O)=O)ccc2OC[C@@H](C)N(Cc2cncnc2)C[C@@H]1C	x	x	-2	x	1
O=C(N/N=C/c1ccco1)c1cc(-c2cccc(Br)c2)nc2ccccc12	77*	10	3	48	x
C[C@@H](NC(=O)C[C@H]1CC[C@H](NC(=O)C2CC2)[C@@H](CO)O1)c1ccccc1	x	x	-2	x	7
Cc1noc(C)c1NC(=O)N(C)C[C@H]1Oc2c(NC(=O)CCCCCC(=O)Nc3ccccc3N)cccc2C(=O)N([C@@H](C)CO)C[C@@H]1C	x	x	-5	x	x
O=C(Nc1ccccc1)C1=C[C@@H](C2CCCCC2)C[C@@H](OCCCCO)O1	62*	4	-17	67*	-88
COCC(=O)N1[C@H](C(=O)N2CCOCC2)[C@@H](CO)[C@@H]2Cn3c(ccc(C4=CCCCC4)c3=O)[C@@H]21	x	x	16	x	-16
